What all share (test): DAPPL (digital affinity profiling via proximity ligation, sequencing); 10 mM Tris-HCl pH 7.5, 50 mM NaCl, 1 mM DTT, 4% glycerol, room temperature, 30 min; GST-TFs on glutathione beads, 16-mer random dsDNA library, 0.1% formaldehyde crosslink after washing; high values mean tight binding
In one test the target is T1, FEV (Homo sapiens, UniProt Q99581 1-238).
T1 sequence: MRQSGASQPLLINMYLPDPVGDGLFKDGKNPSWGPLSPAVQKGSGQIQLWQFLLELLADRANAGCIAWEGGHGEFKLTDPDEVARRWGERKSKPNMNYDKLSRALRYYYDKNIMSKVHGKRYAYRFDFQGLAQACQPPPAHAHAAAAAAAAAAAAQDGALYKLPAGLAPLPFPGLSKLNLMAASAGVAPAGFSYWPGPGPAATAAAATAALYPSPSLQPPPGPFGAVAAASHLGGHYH
As to conditions: protein: recombinant; tags: N-terminal GST; dsDNA, one strand shown. An outline of the steps: (§1)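 Binding signal is given per hexamer as its read frequency for a factor divided by its frequency in the tag-only sample. GST-fused human transcription factors were expressed in yeast, captured on glutathione beads, barcoded with DNA and pooled with that sample, then incubated with 200 nmole of a 16-mer random double-stranded DNA library in Tris/NaCl/DTT/glycerol buffer for 30 min at room temperature. The pools were then washed, crosslinked, proximity-ligated, amplified by PCR and sequenced on an Illumina NextSeq500.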

The target in a further test is ETV5 (Homo sapiens, UniProt P41161 1-510). As to conditions: protein: recombinant; tags: N-terminal GST; dsDNA, one strand shown. A digest of the protocol: as §1
A further test deals with HSF1 (Homo sapiens, UniProt Q00613 1-529). As to conditions: protein: recombinant; tags: N-terminal GST; chain copies: 3; dsDNA, one strand shown. A digest of the protocol: as §1
For another test, the target named is T2, SPIC (Homo sapiens, UniProt Q8N5J4 1-248).
T2 sequence: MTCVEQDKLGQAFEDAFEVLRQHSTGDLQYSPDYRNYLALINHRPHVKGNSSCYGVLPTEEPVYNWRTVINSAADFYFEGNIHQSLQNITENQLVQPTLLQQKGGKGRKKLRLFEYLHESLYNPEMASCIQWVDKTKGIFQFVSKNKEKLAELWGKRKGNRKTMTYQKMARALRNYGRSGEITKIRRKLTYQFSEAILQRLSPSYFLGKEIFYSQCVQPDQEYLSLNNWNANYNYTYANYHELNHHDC
As to conditions: protein: recombinant; tags: N-terminal GST; dsDNA, one strand shown. A digest of the protocol:
as §1

The target in the next test is ELF4 (Homo sapiens, UniProt Q99607 1-663). As to conditions: protein: recombinant; tags: N-terminal GST; dsDNA, one strand shown. An outline of the steps:
as §1

A further test addresses T3, ELK4 (Homo sapiens, UniProt P28324-2 1-405).
T3 sequence: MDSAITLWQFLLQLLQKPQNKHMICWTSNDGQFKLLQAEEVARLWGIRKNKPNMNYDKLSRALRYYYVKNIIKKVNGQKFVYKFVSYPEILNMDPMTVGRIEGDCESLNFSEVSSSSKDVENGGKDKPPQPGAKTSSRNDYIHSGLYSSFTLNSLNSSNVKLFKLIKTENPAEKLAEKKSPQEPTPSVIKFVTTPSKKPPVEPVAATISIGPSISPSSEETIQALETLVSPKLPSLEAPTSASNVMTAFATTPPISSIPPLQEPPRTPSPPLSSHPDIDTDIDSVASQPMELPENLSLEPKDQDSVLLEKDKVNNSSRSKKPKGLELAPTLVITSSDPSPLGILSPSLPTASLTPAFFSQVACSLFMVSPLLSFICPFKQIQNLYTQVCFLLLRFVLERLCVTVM
As to conditions: protein: recombinant; tags: N-terminal GST; dsDNA, one strand shown. An outline of the steps:
as §1

Another test has as its target T4, ETV2 (Homo sapiens, UniProt O00321 1-342).
T4 sequence: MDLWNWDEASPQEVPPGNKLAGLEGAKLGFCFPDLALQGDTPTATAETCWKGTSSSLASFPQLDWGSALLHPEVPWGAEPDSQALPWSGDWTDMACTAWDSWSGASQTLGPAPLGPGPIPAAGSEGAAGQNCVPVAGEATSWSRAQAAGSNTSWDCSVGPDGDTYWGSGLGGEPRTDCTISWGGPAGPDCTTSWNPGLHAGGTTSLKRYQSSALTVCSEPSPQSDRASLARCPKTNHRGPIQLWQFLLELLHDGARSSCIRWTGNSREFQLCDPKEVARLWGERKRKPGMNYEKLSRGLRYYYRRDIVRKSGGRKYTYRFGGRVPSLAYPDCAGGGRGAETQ
As to conditions: protein: recombinant; tags: N-terminal GST; dsDNA, one strand shown. A digest of the protocol: as §1

Another test addresses T5, ELF3 (Homo sapiens, UniProt P78545 1-371).
T5 sequence: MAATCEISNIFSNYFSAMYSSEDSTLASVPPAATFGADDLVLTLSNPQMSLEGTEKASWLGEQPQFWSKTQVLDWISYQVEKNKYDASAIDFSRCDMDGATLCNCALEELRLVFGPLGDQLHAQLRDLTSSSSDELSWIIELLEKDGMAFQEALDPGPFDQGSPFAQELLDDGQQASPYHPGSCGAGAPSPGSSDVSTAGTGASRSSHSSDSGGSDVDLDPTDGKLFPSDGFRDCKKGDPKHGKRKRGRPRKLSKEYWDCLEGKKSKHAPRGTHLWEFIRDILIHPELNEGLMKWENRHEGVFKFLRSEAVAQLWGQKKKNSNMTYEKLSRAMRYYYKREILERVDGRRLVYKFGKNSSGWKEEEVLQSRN
Particulars: protein: recombinant; tags: N-terminal GST; dsDNA, one strand shown. A digest of the protocol:
as §1

A further test concerns the target CRX (Homo sapiens, UniProt O43186 1-299). As to conditions: protein: recombinant; tags: N-terminal GST; dsDNA, one strand shown. A digest of the protocol:
as §1

In the next test the target is ETV1 (Homo sapiens, UniProt P50549 1-477). As to conditions: protein: recombinant; tags: N-terminal GST; dsDNA, one strand shown. A digest of the protocol:
as §1

A further test has as its target T6, ERF (Homo sapiens, UniProt P50548 1-548).
T6 sequence: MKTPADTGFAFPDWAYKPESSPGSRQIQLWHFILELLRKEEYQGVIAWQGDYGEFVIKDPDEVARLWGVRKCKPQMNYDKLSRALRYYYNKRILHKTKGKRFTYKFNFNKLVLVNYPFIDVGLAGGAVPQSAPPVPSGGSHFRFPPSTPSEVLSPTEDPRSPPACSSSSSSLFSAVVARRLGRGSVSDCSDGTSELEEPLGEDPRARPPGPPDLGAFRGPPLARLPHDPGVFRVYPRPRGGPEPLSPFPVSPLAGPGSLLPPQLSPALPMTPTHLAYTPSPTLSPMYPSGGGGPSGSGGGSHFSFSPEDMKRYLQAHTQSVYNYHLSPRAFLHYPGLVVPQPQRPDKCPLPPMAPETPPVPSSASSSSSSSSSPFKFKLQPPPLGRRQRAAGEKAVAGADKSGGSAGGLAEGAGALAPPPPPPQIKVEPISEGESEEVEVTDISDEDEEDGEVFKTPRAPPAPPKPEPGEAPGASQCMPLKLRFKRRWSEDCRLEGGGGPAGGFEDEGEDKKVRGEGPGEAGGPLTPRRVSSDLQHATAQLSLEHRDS
Particulars: protein: recombinant; tags: N-terminal GST; dsDNA, one strand shown. An outline of the steps: as §1

For the next test, the target named is T7, ETV3L (Homo sapiens, UniProt Q6ZN32 1-361).
T7 sequence: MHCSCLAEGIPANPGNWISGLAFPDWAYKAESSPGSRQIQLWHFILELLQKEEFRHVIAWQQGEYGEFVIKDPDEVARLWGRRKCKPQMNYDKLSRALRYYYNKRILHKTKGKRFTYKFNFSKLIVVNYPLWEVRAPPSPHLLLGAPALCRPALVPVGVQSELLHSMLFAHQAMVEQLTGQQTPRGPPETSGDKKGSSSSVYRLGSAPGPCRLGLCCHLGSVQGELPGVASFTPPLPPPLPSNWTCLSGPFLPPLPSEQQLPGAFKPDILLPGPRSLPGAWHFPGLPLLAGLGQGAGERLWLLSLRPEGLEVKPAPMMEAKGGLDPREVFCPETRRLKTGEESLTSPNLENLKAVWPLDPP
As to conditions: protein: recombinant; tags: N-terminal GST; dsDNA, one strand shown. A digest of the protocol: as §1

The target in another test is T8, ETS2 (Homo sapiens, UniProt P15036 1-469).
T8 sequence: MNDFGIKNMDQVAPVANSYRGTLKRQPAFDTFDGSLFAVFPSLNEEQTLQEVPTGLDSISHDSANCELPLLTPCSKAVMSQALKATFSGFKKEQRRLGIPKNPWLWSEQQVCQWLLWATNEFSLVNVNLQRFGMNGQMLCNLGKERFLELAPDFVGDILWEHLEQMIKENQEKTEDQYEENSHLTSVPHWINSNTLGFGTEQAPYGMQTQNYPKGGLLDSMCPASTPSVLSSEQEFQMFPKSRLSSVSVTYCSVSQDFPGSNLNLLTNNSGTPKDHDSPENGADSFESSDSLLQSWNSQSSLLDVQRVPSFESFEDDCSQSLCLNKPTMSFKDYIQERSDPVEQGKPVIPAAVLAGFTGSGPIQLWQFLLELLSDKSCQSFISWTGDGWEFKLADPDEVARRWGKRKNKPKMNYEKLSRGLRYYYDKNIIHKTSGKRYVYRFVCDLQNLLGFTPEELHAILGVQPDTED
As to conditions: protein: recombinant; tags: N-terminal GST; dsDNA, one strand shown. A digest of the protocol:
as §1

For a further test, the target named is T9, SPDEF (Homo sapiens, UniProt O95238 1-335).
T9 sequence: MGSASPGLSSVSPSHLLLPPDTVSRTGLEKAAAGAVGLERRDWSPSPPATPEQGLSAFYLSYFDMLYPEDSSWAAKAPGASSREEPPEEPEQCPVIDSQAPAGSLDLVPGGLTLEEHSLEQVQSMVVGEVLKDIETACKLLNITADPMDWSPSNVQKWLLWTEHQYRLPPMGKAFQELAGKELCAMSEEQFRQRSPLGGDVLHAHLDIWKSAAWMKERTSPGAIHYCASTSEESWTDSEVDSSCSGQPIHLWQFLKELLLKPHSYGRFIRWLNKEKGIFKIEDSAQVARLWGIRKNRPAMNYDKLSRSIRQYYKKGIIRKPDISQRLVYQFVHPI
As to conditions: protein: recombinant; tags: N-terminal GST; dsDNA, one strand shown. A digest of the protocol: as §1

Another test has as its target T10, ETV7 (Homo sapiens, UniProt Q9Y603 1-341).
T10 sequence: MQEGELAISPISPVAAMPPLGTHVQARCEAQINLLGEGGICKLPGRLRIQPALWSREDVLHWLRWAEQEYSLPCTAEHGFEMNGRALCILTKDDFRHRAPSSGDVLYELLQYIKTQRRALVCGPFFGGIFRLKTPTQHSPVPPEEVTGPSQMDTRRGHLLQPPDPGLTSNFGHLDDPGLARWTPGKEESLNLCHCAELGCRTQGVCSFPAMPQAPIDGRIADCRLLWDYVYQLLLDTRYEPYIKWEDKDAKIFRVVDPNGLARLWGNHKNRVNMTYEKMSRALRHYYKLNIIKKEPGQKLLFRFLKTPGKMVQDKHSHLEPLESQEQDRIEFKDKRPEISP
As to conditions: protein: recombinant; tags: N-terminal GST; dsDNA, one strand shown. A digest of the protocol:
as §1

The next test addresses T11, ELF5 (Homo sapiens, UniProt Q9UKW6-2 1-255).
T11 sequence: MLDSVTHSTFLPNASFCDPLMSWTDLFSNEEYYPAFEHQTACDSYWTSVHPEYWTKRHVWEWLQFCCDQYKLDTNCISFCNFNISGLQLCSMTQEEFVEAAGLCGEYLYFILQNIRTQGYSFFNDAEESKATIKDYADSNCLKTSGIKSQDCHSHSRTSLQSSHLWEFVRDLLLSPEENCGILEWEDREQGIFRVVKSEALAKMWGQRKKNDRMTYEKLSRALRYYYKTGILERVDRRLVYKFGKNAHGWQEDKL
Particulars: protein: recombinant; tags: N-terminal GST; dsDNA, one strand shown. An outline of the steps:
as §1

The target of the next test is T12, ETV3 (Homo sapiens, UniProt P41162-2 1-143).
T12 sequence: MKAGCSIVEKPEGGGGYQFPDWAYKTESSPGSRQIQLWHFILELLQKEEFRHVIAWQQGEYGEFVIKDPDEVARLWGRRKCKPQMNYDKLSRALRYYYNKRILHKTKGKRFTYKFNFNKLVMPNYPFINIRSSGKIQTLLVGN
As to conditions: protein: recombinant; tags: N-terminal GST; dsDNA, one strand shown. A digest of the protocol:
as §1

Another test concerns the target ETV6 (Homo sapiens, UniProt P41212 1-452). Particulars: protein: recombinant; tags: N-terminal GST; dsDNA, one strand shown. A digest of the protocol: as §1

This is an account of results in paper PMC7862700, “An all-to-all approach to the identification of sequence-specific readers for epigenetic DNA modifications on cytosine”.

Sequence of ETV6 (P41212 whole entry): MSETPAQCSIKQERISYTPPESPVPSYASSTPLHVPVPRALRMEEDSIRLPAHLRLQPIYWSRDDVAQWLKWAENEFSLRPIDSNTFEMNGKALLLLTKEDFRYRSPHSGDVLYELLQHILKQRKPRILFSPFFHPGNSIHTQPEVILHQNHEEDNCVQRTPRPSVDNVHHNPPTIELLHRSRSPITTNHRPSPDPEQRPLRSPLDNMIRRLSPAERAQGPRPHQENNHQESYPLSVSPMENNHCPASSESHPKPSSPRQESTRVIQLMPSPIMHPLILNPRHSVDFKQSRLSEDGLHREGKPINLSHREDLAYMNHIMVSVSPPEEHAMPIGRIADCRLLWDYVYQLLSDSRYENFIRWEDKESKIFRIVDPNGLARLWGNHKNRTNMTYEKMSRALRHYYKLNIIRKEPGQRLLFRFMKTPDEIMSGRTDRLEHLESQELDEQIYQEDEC
Sequence of ETV5 (P41161 whole entry): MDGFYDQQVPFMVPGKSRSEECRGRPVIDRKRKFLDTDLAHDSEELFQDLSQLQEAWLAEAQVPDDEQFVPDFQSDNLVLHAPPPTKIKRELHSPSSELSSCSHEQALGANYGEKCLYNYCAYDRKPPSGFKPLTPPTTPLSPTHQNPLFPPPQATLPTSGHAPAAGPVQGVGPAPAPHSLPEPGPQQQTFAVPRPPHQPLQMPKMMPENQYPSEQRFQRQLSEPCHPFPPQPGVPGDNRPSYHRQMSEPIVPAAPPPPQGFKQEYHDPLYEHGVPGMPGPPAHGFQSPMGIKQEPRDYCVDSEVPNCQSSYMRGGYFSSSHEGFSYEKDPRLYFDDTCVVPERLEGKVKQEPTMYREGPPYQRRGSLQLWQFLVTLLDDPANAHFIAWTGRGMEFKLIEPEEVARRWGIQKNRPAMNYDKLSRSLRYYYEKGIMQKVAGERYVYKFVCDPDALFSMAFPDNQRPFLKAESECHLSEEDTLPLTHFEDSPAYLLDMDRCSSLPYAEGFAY
Sequence of CRX (O43186 whole entry): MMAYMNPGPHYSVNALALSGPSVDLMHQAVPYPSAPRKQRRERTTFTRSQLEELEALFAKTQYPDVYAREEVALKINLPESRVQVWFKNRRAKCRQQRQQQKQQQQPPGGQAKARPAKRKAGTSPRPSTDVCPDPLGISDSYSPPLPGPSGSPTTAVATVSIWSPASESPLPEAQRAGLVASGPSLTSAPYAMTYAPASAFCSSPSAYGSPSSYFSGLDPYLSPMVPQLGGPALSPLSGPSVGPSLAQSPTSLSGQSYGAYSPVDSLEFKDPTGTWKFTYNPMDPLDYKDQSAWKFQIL
Sequence of HSF1 (Q00613 whole entry): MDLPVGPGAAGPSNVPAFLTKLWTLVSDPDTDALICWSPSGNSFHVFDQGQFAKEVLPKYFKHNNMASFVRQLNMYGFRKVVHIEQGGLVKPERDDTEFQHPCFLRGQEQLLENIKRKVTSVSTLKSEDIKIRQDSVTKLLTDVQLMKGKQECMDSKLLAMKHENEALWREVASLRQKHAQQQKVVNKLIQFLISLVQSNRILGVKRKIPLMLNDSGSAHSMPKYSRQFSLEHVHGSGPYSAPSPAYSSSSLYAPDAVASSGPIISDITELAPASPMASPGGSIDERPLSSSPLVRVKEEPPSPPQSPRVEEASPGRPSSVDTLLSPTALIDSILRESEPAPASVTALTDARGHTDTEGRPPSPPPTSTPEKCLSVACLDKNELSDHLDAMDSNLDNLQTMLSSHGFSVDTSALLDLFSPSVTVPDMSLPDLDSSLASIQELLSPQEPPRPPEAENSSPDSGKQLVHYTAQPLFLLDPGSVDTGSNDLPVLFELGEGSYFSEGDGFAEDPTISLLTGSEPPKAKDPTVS
Sequence of ELF4 (Q99607 whole entry): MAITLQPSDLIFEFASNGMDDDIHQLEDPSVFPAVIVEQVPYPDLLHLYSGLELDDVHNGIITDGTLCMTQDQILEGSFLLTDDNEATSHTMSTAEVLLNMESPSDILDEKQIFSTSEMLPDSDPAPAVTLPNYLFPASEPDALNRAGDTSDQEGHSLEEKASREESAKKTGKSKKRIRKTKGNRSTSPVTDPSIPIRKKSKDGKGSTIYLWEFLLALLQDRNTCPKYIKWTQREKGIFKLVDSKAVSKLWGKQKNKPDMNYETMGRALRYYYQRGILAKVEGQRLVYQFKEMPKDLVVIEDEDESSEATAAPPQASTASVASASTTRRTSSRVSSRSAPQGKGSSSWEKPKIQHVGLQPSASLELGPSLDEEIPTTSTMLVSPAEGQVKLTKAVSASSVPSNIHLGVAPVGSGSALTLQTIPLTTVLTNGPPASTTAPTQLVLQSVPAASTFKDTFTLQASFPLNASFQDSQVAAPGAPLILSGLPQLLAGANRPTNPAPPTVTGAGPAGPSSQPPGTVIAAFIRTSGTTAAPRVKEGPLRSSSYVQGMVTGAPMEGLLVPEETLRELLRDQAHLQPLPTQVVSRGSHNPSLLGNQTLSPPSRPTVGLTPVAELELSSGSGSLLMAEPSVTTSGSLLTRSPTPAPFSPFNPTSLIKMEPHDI
Sequence of ETV1 (P50549 whole entry): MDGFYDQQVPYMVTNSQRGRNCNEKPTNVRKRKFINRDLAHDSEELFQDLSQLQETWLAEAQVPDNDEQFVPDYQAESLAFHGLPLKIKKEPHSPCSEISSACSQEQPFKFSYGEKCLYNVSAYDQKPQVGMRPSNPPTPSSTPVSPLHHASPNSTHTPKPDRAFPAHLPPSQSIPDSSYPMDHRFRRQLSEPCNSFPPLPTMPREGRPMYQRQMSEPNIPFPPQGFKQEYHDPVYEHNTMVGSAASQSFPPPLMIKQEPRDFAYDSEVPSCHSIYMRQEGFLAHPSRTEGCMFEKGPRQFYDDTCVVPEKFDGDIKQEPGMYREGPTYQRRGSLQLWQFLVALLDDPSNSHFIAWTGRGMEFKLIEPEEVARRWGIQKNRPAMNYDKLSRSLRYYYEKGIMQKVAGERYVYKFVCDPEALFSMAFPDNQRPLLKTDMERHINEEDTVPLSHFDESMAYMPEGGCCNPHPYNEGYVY

Regarding AAGCAT, the binding signal was 1.07 fold enrichment (6-mer frequency, TF over GST control) with FEV; 1.06 fold enrichment (6-mer frequency, TF over GST control) in the test with ETV5; 1.15 fold enrichment (6-mer frequency, TF over GST control) with HSF1; 1.06 fold enrichment (6-mer frequency, TF over GST control) in the test with SPIC; 1.13 fold enrichment (6-mer frequency, TF over GST control) with ELF4; 1.19 fold enrichment (6-mer frequency, TF over GST control) in the test with ELK4. The binding signal is 1.06 fold enrichment (6-mer frequency, TF over GST control) with ETV2; 1.17 fold enrichment (6-mer frequency, TF over GST control) with ELF3; 1.14 fold enrichment (6-mer frequency, TF over GST control) with CRX; 1.04 fold enrichment (6-mer frequency, TF over GST control) with ETV1; 1.19 fold enrichment (6-mer frequency, TF over GST control) in the test with ERF; 1.09 fold enrichment (6-mer frequency, TF over GST control) with ETV3L. The binding signal in the test with ETS2 was 1.2 fold enrichment (6-mer frequency, TF over GST control); in the test with SPDEF, 1.08 fold enrichment (6-mer frequency, TF over GST control); with ETV7 it was 1.14 fold enrichment (6-mer frequency, TF over GST control); in the test with ELF5, 1.06 fold enrichment (6-mer frequency, TF over GST control); with ETV3 it was 1.13 fold enrichment (6-mer frequency, TF over GST control); in the test with ETV6, 1.14 fold enrichment (6-mer frequency, TF over GST control).
